PLK1 PBD block: inhibitors of human PLK1 polo-box domain binding. P53350. Plk1 PBD binding of FITC phosphopeptide, fluorescence polarization. Potency, µM, actives largely listed as inhibitors. 2.8% of 360,000 active; further: series mostly up to about 57 µM; nearly all actives have a fitted effect of over 65% in size
Target sequence (P53350 whole entry, looked up, the tested form may be a part): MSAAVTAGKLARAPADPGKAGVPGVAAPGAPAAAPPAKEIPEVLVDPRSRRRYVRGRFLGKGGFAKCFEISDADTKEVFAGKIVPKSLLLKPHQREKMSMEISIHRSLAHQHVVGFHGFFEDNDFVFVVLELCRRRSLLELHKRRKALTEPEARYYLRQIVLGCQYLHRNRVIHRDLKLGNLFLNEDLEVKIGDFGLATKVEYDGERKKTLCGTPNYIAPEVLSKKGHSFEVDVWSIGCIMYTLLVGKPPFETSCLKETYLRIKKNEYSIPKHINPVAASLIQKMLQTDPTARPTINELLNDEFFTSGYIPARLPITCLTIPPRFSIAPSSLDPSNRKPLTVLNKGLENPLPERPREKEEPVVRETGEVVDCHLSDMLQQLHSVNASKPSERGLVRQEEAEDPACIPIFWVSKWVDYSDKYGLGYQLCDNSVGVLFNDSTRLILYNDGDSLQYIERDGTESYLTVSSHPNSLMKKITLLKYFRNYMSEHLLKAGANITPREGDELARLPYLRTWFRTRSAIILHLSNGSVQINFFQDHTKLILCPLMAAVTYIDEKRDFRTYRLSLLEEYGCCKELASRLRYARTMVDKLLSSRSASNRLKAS
VDR inhibitor: vitamin D3 receptor (human) inhibition; P11473; VDR-SRC2-3 peptide fluorescence polarization, 2 h; Potency, µM, actives largely listed as inhibitors; 0.93% of 400,000 active
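Inhibition of the VDR/SRC2-3 peptide interaction is quantified by fluorescence polarization. Compounds (23 nl, pintool) incubate with the reagents for 2 hours at ambient room temperature.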
BAZ2B block: BAZ2B (human) inhibition; Q9UIF8; AlphaScreen BAZ2B-H3K14Ac peptide displacement; Potency, µM (titrated, usually from 114 µM), actives largely listed as inhibitors; 4.4% of 360,000 active; further: nearly all actives have a fitted effect of over 60% in size
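Complex of BAZ2B and biotin-H3K14Ac (50 nM apiece) forms over 30 min at RT, then faces library compounds up to 110 uM for another 30 min; AlphaScreen beads added, 20 min dark incubation, luminescence read.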
HP1b binding inh: blocks HP1-beta chromodomain binding to methylated histone tails. P83916. AlphaScreen HP1-beta / biotin-H3K9me3 peptide binding. Potency, µM (top dose mostly 114 µM), hits mostly inhibitors. 0.56% of 390,000 active. AID 540317; further: nearly all actives have a fitted effect of over 70% in size
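HP1-beta protein (50 nM final) preincubated 30 min at room temperature with biotinylated H3(1-18)K9me3 peptide (50 nM) in PBS pH 7.4, 0.01% Tween-20, then compound added for 30 min. AlphaScreen streptavidin donor/nickel chelate acceptor beads (10 ug/mL final), 30 min dark, luminescence read.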
L3MBTL1 inh: blocks human L3MBTL1; Q9Y468; 0.66% of 230,000 active; AlphaScreen L3MBTL1–H3K9me1 peptide binding; Potency, µM (titrated, usually from 57.1 µM), most hits filed as inhibitors; further: nearly all actives have a fitted effect of over 60% in size
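Displacement of a biotinylated histone H3(1-15) peptide monomethylated at Lys9 (75 nM) from L3MBTL1 (50 nM) was measured by AlphaScreen after a 30 min room-temperature compound incubation; cefsulodin titration served as intraplate control.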
JMJD2A Tudor inh: JMJD2A Tudor domain (human) inhibition; O75164; AlphaScreen JMJD2A-Tudor / H3K4me3 peptide binding; Potency, µM (doses to about 114 µM), usual class: inhibitors; 4.4% of 390,000 active; AID 504339; further: nearly all actives have a fitted effect of over 50% in size
A number is an active result; n = inactive; u = inconclusive; x = not tested or not shown; ! = repeats disagree; [ ] = remark or other dose. Shown are actives, neighbours in structure and some others; about 6.9% of the full set was active somewhere. The call rests on the fitted dose curve; in most records, active means well fitted curve in the direction sought with a large enough effect; inconclusive means small, poorly fitted or top-dose-only effect, or another doubt; inactive means no such curve, though single readings can be large; an effect the other way counts as inactive or inconclusive.

SMILES | PLK1 PBD block | VDR inhibitor | BAZ2B block | HP1b binding inh | L3MBTL1 inh | JMJD2A Tudor inh
COc1ccc(-c2cc(C(=O)Nc3cc(C)nn3-c3ccccc3)no2)cc1OC | 37.7µM | n | n | n | x | n[11.4 µM]
CC(C(=O)O)n1cc(C#N)c(=O)[nH]c1=O (stereo not drawn) | n | n | x | n | x | n
CCOCCCn1c(=N)c(C(N)=S)cc2c(=O)n3cccc(C)c3nc21 | u | 79.4µM | u | n | n | 79.4µM
CCc1nc2c(OCC(=O)N3CCOCC3)cccn2c1N(C=O)Cc1ccccc1 | n | x | x | x | x | x
Cc1ccc2[nH]cc(C(=O)CCl)c2c1 | 15µM | n | n | n | n | u
[N-]=[N+]=Nc1ccc(C(=O)CSC[C@H](NC(=O)CC[C@H](N)C(=O)O)C(=O)NCC(=O)O)cc1 | x | 44.7µM | x | x | x | x
CCCCN1C(=O)C(=O)N(CC(=O)NC2CCCc3ccccc32)C1=O (stereo not drawn) | n | u | n | u | n | 5.01µM
CCOC(=O)C1CCCN(CC(O)COc2ccccc2C(C)=O)C1 (stereo not drawn) | n | n | n | n | x | n
O=S(=O)(c1ccc2c(c1)OCCO2)N1CCC(n2cnc3cc(F)ccc32)CC1 | n | n | n | n | n | n
CCOc1ccccc1Nc1nc(-c2cccc(Cl)c2)c2c(n1)-c1ccccc1OC2 | x | n | u | n | x | 56µM
Cc1ccc(-n2c(O)c(/C=N/Nc3ccc(S(=O)(=O)N4CCOCC4)cc3[N+](=O)[O-])c3ccccc3c2=O)c(C)c1 | u | u | 13µM | 4µM | u | 28µM
COc1ccc(-n2c(=O)c3c4c(sc3n3c(=S)[nH]nc23)CCCC4)cc1 | n | n | n | n | n | 56µM
CC(=O)c1ccc(NC(=O)CSc2nc(-c3cccc(F)c3)nc3c2c(=O)n(C)c(=O)n3C)cc1 | x | n | n | n | x | n
Cc1cc(C)cc(NC(=O)Cn2c(=O)n(CCC(C)C)c(=O)c3cccnc32)c1 | x | n | n | n | x | n
COc1cccc(C2c3c(ncn(-c4ccccc4Br)c3=N)Oc3ccc4ccccc4c32)c1 (stereo not drawn) | x | x | x | x | x | 50.1µM
O=C(CSc1n[nH]c(=O)[nH]c1=O)c1cccc([N+](=O)[O-])c1 | n | n | u | n | x | n
CN(Cc1cn(-c2ccccc2)nc1-c1cc2ccccc2o1)C(=O)CCC(=O)O | 4.23µM | 79.4µM | n | n | n | 31.6µM
Oc1ccc(-c2nc(=S)[nH][nH]2)cc1 | n | n | n | n | n | 5µM
C/C(CCc1ccc2c(c1)OCO2)=N\N=C(/N)SC1CC(=O)N(c2ccccc2F)C1=O (stereo not drawn) | n | n | 16µM | n | n | n
COc1ccc(C2(CNC(=O)c3cccs3)CCOCC2)cc1 | n | n | n | n | n | n
CN(c1ccccc1)S(=O)(=O)c1ccc(C(=O)N2CCN(c3ccccc3)CC2)cc1 | n | x | x | x | x | x
C[C@@H]1CN([C@H](C)CO)C(=O)CCCn2nncc2CO[C@@H]1CN(C)C(=O)Nc1cccc2ccccc12 | n | x | x | x | x | x
CCOc1ccc(NC(=S)N(CCc2c(C)[nH]c3ccc(C)cc23)Cc2ccncc2)cc1 | n | n | 35.5µM | n | n | 25.1µM
COCCCNC(=S)NNC(=O)c1ccccn1 | n | n | 3.5µM | n | 8.9µM | 20µM
Cc1nn(CCCC(=O)Nc2cc(Oc3ccc(F)cc3)cc([N+](=O)[O-])c2)c(C)c1[N+](=O)[O-] | n | n | n | n | u | n
SMILES | PLK1 PBD block | VDR inhibitor | BAZ2B block | HP1b binding inh | L3MBTL1 inh | JMJD2A Tudor inh
O=C1NC(c2cccc([N+](=O)[O-])c2)Oc2ccccc21 (stereo not drawn) | n | n | x | n | x | n
CNS(=O)(=O)c1ccc(NC(=S)Nc2ccc3c(c2)OCO3)cc1 | 18.9µM | n | n | n | n | n
Cc1n[nH]c(=O)c2c(NC(=O)CSc3ccc(F)cc3)oc(C)c12 | u | n | n | n | n | n
O=C(CSc1n[nH]c(-c2ccncc2)n1)NC1CCS(=O)(=O)C1 (stereo not drawn) | n | n | n | n | n | 89.1µM
COc1ccc(C2c3cc(OC)c(OC)cc3Cc3c4cc(OC)c(OC)cc4cc[n+]32)cc1OC (stereo not drawn) | x | n | x | x | x | x
O=C(NN=C1c2ccccc2-c2ccccc21)c1ccccc1Br | n | n | n | n | n | n
C[n+]1ccccc1/C=C/c1ccc(C#N)cc1 | u | n | 44.7µM | u | n[2.29 µM] | 22.4µM
Cc1ccc(N(C)C(=O)Cn2cc(S(=O)(=O)N3CCCC3)c(S(=O)(=O)N3CCCC3)c2)cc1 | x | n | n | n | x | n
Cc1ccc(-n2[nH]c(C)c(/C=N/NC(=O)c3ccc(O)cc3O)c2=O)cc1 | n | n | 28µM | n | x | 32µM
O=C1NC2c3c(Cl)sc(Cl)c3C(=O)C2O1 (stereo not drawn) | 15µM | u | x | n | x | 56.2µM
O=C(O)CCC(=O)c1ccc2c(c1)OCCO2 | n | n | n | n | n | n
COc1ccc2[nH]c3c(NCCC4=CCCCC4)ncnc3c2c1 | n | n | 28.2µM | n | x | 50.1µM
CN(O)/C=C/C(=O)c1ccc(Br)cc1 | 26.7µM | n | n | n | n | 50.1µM
CCCOc1ccc(C2C(=O)N(C3CCCCCC3)CC(=O)N2Cc2ccc(OC)cc2)cc1OC (stereo not drawn) | x | n | n | n | x | n
COc1cc2c(cc1OC)CN(C(=O)c1cccc([N+](=O)[O-])c1)CC2 | 27µM | 79µM | n | n | n | 50µM
CCC1C(=O)NCCN1C(=O)c1ccc(OC)c(OC2CCN(C(C)=O)CC2)c1 (stereo not drawn) | n | n | n | n | x | n
Clc1ccc(-n2nnnc2Sc2ncnc3sccc23)cc1 | 8.4µM | 79µM | x | n | x | n
O=C(NCc1ccccc1F)C1CCN(c2nnc(-n3cccc3)s2)CC1 | x | n | n | n | x | n
O=[N+]([O-])c1cc(/C=N/N2CCN(c3ccccc3)CC2)ccc1Cl | n | n | u | n | n | n
Cc1nn(CCc2n[nH]c(=S)n2-c2ccc(F)cc2)c(C)c1[N+](=O)[O-] | n | n | n | n | x | 17.8µM
Cc1cc(C(=O)N/N=C/c2c(C)[nH]n(-c3ccccc3)c2=O)n[nH]1 | n | n | 28µM | n | x | 50µM
CCN(CC)CCNC(=O)c1ccc(NC(=O)c2cc(-c3ccco3)nc3ccccc23)cc1 | n | n | 31.6µM | n | x | u
CCCCNC(=O)c1sc(=S)n2c1[nH]c(=O)c1ccccc12 | 26.7µM | u | 50.1µM | n | n | 79.4µM
O=C1C2C3C=CC(C4CC34)C2C(=O)N1/N=C/c1ccc(-c2ccc([N+](=O)[O-])cc2)o1 (stereo not drawn) | n | n | n | n | n | n
O=C(O)CN1C(=O)/C(=C\c2cccc(OCc3ccccc3)c2)SC1=S | 23.8µM | 56.2µM | 56.2µM | u | n[2.29 µM] | u
COc1ccc(C(CCNCc2ccc(N(C)C)cc2)c2ccccc2)cc1 (stereo not drawn) | n | n | 11.2µM | 39.8µM | x | 25.1µM
